Data on 40 compounds can be found in PubChem BioAssay (NCATS).

Structures are written as SMILES. Results filed as inconclusive are left out. A number with no mark means an inactive call. Calls follow the shape of the dose curve; as a rule, active = well fitted cell-killing curve with a large enough effect; inconclusive = small, poorly fitted or top-dose-only effect; inactive = flat fitted curve, though single readings scatter.

The test is described as follows: qHTS of pediatric cancer cell lines to identify multiple opportunities for drug repurposing: Primary screen for BT-12 cells (AID 1347101). Also: nearly all actives have a fitted effect of over 25% in size. The following applies: BT-12 viability, CellTiter-Glo luminescence, 48 h; series mostly up to 57.3 µM; activity change, negative = cytotoxic: at the top concentration. An excerpt:
Drug repurposing or repositioning has been offered as a strategy for drug development in oncology programs. This approach has special potential for childhood cancers and other rare or orphan diseases, where the expected return on new drug development has been a disincentive to pharmaceuticals.
In this project we exploit the poly-pharmacology of drugs to discover new indications via phenotypic screening of a panel of 19 well-characterized cell lines derived from solid tumors seen in children and adolescents. The goal is to identify approved drugs with previously unrecognized anticancer properties that has the potential to reveal new mechanisms and biological processes involved in carcinogenesis or drug resistance. We employed a titration-based paradigm (quantitative high-throughput screening or qHTS), where all compounds were tested at multiple concentrations for their effect on cell viability. Concentration-response curves (CRCs) were derived directly from the primary screen, and both potency and efficacy values were used to identify compounds with robust bioactivity profiles. We screened the NIH Chemical Genomics Center (NCGC) Pharmaceutical Collection (NPC) and Mechanism Interrogation Plate (MIPE) small molecule collections of approved and investigational compounds against these cell lines; and measured metabolically active cells after 48 hours of compound treatment as a proxy for cell viability.
Assay Submitter: Nathalia J. Martinez, National Center for Advancing Translational Sciences, National Institutes of Health, Rockville, MD, USA; email: natalia.martinez@nih.gov
[1] Shen, M et al. Quantitative high-throughput phenotypic screening of pediatric cancer cell lines identifies multiple opportunities for drug repurposing. Oncotarget 2017 Dec 19;9(4):4758-4772. PMID 29435139.
The cells were obtained from University of North Carolina (UNC), Pediatric Preclinical Testing Program (PPT), and Coriell Institute (CI).
qHTS cell viability assay:
Cells were assayed in growth media at a density of 500-1,000 cells/well. Five microliters of cells were dispensed into 1,536-well, white, solid-bottom, TC-treated plates (Greiner Bio One) using a multidrop dispenser and incubated at 37 degrees C, 5% CO2, under a humidified atmosphere for 5 hours. Twenty-three nanoliters of compounds and controls (neutral control DMSO or positive control bortezomib at final concentration of 2.3 µM) were subsequently transferred by Kalypsys pintool. For primary screens, the MIPE collection was tested at 11-point dilutions (final concentrations range from 0.78 nM to 46 µM) and the NPC collection at 8-point dilutions (final concentrations range from 0.59 nM to 46 µM). Compounds tested in follow-up screens were assayed at 11-point dilutions. Cells were incubated for 48 hours, followed by addition of 3 µL of CellTiter-Glo (Promega). After a 15 min incubation at room temperature, samples were analyzed for luminescence intensity using a ViewLux High-throughput CCD imager equipped with clear filters.
Background: In qHTS, concentration-response curves come from the screen itself.
Take `CN(C(=O)c1c(O)c2ccccc2n(C)c1=O)c1ccccc1`: the “activity change, negative = cytotoxic” value is 7.02%.

Take `CCN(CC)CCOC(=O)C(c1ccccc1)c1ccccc1`: the “activity change, negative = cytotoxic” value was 5.89%. For the compound `OCc1ccc(Cl)cc1Cl`, the “activity change, negative = cytotoxic” value is 6.48%.

Consider `CCCCC1(COC(=O)CCC(=O)O)C(=O)N(c2ccccc2)N(c2ccccc2)C1=O`, for which the “activity change, negative = cytotoxic” value is 6.13%. For `FC(F)(F)C(Cl)Br` (stereo not given), the “activity change, negative = cytotoxic” value is -5.58%. With `CC[N+](C)(CC)CCOC(=O)C1c2ccccc2Oc2ccccc21` the figure was -4.32%. As for `CCCCCOC(=O)Nc1nc(=O)n([C@@H]2O[C@H](C)[C@@H](O)[C@H]2O)cc1F`, the “activity change, negative = cytotoxic” value was 15.7%. The result for `NC(=O)NS(=O)(=O)c1ccc(N)cc1` reads 13.2%. Turning to `CCc1nnc(NS(=O)(=O)c2ccc(N)cc2)s1`, the “activity change, negative = cytotoxic” value is 1.62%. Turning to `CN[C@@H]1[C@@H](O)[C@@H](O[C@@H]2[C@H](O)[C@H](O[C@H]3OC(CN)=CC[C@H]3N)[C@@H](N)C[C@H]2N)OCC1(C)O` (stereo not given in full), the “activity change, negative = cytotoxic” value was 11%.

Take `O=C(CN1CCNCC1)NC1CCCCC1`: the “activity change, negative = cytotoxic” value was 0.599%. With `CO[C@@]1(NC(=O)C(C(=O)O)c2ccc(O)cc2)C(=O)N2C(C(=O)O)=C(CSc3nnnn3C)CO[C@@H]21` (stereo not given in full) the figure was 18.2%. The result for `CCCCOC(=O)c1ccc(N)cc1` reads -1.13%. `Cc1ccccc1N=Nc1ccc(N=Nc2c(O)ccc3ccccc23)c(C)c1`: the “activity change, negative = cytotoxic” value is 2.83%. Turning to `CCCCCCCCCCOc1cc2c(=O)c(C(=O)OCC)c[nH]c2cc1OCC`, the activity change, negative = cytotoxic was 6.24% [at 6.03 µM]. With `Cc1cc(OI)c(C(C)C)cc1-c1cc(C(C)C)c(OI)cc1C` the figure was 11.1%; with `CC(=O)SC[C@@H](Cc1ccccc1)C(=O)NCC(=O)OCc1ccccc1`, 7.76%; with `CC[N+](CC)(CC(=O)Nc1c(C)cccc1C)Cc1ccccc1`, 5.06%.

For the compound `CC(=O)OCC(=O)[C@@]1(O)CC[C@H]2[C@@H]3CCC4=CC(=O)C=C[C@]4(C)[C@@]3(F)[C@@H](O)C[C@@]21C`, the “activity change, negative = cytotoxic” value is 1.23%. As to `Nc1ccc(S(=O)(=O)c2ccc(N)cc2)cc1`, the “activity change, negative = cytotoxic” value is 15.5%. Regarding `CC(=O)NS(=O)(=O)c1ccc(N)cc1`, the “activity change, negative = cytotoxic” value was 4.6%. The result for `NS(=O)(=O)c1ccc(C(=O)O)cc1` reads 9.72%. With `COC(=O)c1ccc(O)cc1` the figure was 10.2%; with `NC(=O)c1ccc([N+](=O)[O-])cc1Cl`, 5.76%; with `NC(N)=NCCN1CCCCCCC1`, 7.77% [at 0.745 µM]. The result for `O=C(O)c1ccc(OCCCOc2ccc(C(=O)O)cc2)cc1` reads 8.15%. Turning to `O=C(O)C(S)C(S)C(=O)O` (stereo not given), the “activity change, negative = cytotoxic” value was 9.73%. As to `CCCCCCCC(=O)OCC(COC(=O)CCCCCCC)OC(=O)CCCCCCC`, the “activity change, negative = cytotoxic” value is 5.37%. In the case of `CN1CCCN=C1COC(=O)C(O)(c1ccccc1)C1CCCCC1` (stereo not given), the “activity change, negative = cytotoxic” value is 1.5%.

Turning to `Cc1ccc(S(=O)(=O)NC(=O)NC2CCCCC2)cc1`, the “activity change, negative = cytotoxic” value is -0.999%. `O=C(CCBr)N1CCN(C(=O)CCBr)CC1`: the “activity change, negative = cytotoxic” value was -3.08%.

For the compound `O=C(O)CCCCC1CCSS1` (stereo not given), the “activity change, negative = cytotoxic” value is 17.9%. For the compound `C=CCNC(N)=S`, the “activity change, negative = cytotoxic” value is 4.19%. In the case of `NC(=O)CCCCC1CCSS1` (stereo not given), the “activity change, negative = cytotoxic” value is 23.7%. With `CC(C)c1cc2c(cc1S(=O)(=O)O)[C@@]1(C)CCC[C@@](C)(C(=O)O)[C@@H]1CC2` the figure was 3.01%; with `CC(CSC(=O)c1ccccc1)C(=O)N1C[C@@H](Sc2ccccc2)C[C@H]1C(=O)O` (stereo not given in full), 5.48% [at 20.1 µM]. With `CN1C(C)(C)CCCC1(C)C`, the “activity change, negative = cytotoxic” value was -2.16%. In the case of `NC(N)=NS(=O)(=O)c1ccc(N)cc1`, the “activity change, negative = cytotoxic” value is 5.69%. On to `CCN(CC)C(=O)c1cccc(C)c1`, for which the “activity change, negative = cytotoxic” value is 12.2%. As to `O=c1[nH]c2cc(C(F)(F)F)c(N3CCOCC3)cc2n(CP(=O)(O)O)c1=O`, the “activity change, negative = cytotoxic” value is -5.35%.
